Test results published in PubChem BioAssay AID1159580 (chemical genetic matrix, 2015).
Screen size: about 5,500 compounds; about 2,000 (36%) were called active. Roughly 18% stayed inconclusive and do not appear here. Rule as the data show it: active = normalized growth mostly below about 0.91 (no sharp cut-off); inconclusive = no clear call, values can overlap the other calls; inactive = mostly above about 0.92. The list shows a part of the results.

Assay: chemical genetic growth profiling, strain panel (AID 1159580);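 also: tested at 20 µM; growth read once vehicle control cultures reached saturation at 30 °C; 1 = growth at the plate median or of vehicle wells; lower values mean less growth of the strain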
Conditions: growth OD

Measured: normalized growth

C[C@H]1[C@H]2CCC3C4CC=C5C[C@@H](N(C)C)CC[C@]5(C)C4CC[C@@]32CN1C (some centres not stated)
inactive: S. cerevisiae deletion strains, locus YJR075W, strain HOC1, hits give low values 0.974 | S. cerevisiae deletion strains, locus YKL009W, strain mrt4, hits give low values 0.985 | S. cerevisiae deletion strains, locus YKL068W, hits give low values 0.989 | S. cerevisiae deletion strains, locus YKL085W, strain MDH1 (second series), hits give low values 0.997 | S. cerevisiae deletion strains, locus YKL085W, strain MDH1, hits give low values 0.997 | S. cerevisiae deletion strains, locus YKL160W, strain elf1, hits give low values 0.995 | S. cerevisiae deletion strains, locus YKL190W, strain CNB1, hits give low values 0.98 | S. cerevisiae deletion strains, locus YKR001C, strain vps1, hits give low values 0.989 | S. cerevisiae deletion strains, locus YKR026C, strain gcn3, hits give low values 0.99 | S. cerevisiae deletion strains, locus YKR091W, strain srl3, hits give low values 0.995 | S. cerevisiae deletion strains, locus YLL001W, strain dnm1, hits give low values 0.98 | S. cerevisiae deletion strains, locus YLL026W, hits give low values 0.987 | S. cerevisiae deletion strains, locus YLL041C, strain sdh2, hits give low values 1 | S. cerevisiae deletion strains, locus YLR027C, strain aat2, hits give low values 0.996 | S. cerevisiae deletion strains, locus YLR039C, strain RIC1, hits give low values 1.01 | S. cerevisiae deletion strains, locus YLR058C, strain SHM2, hits give low values 0.98 | S. cerevisiae deletion strains, locus YLR102C, strain apc9, hits give low values 0.992 | S. cerevisiae deletion strains, locus YLR113W, strain HOG1, hits give low values 1.02 | S. cerevisiae deletion strains, locus YLR221C, strain rsa3, hits give low values 0.997 | S. cerevisiae deletion strains, locus YLR258W, strain gsy2, hits give low values 0.975 | S. cerevisiae deletion strains, locus YLR262C, strain YPT6 (second series), hits give low values 1 | S. cerevisiae deletion strains, locus YLR262C, strain YPT6, hits give low values 0.962 | S. cerevisiae deletion strains, locus YLR268W, strain sec22, hits give low values 1.02 | S. cerevisiae deletion strains, locus YLR320W, strain mms22, hits give low values 0.955 | S. cerevisiae deletion strains, locus YLR330W, strain CHS5, hits give low values 0.992 | S. cerevisiae deletion strains, locus YLR342W, strain FKS1 (second series), hits give low values 0.986 | S. cerevisiae deletion strains, locus YLR342W, strain FKS1, hits give low values 0.991 | S. cerevisiae deletion strains, locus YLR357W, strain rsc2, hits give low values 0.955 | S. cerevisiae deletion strains, locus YLR370C, strain arc18, hits give low values 0.992 | S. cerevisiae deletion strains, locus YLR371W, strain rom2, hits give low values 0.981 | S. cerevisiae deletion strains, locus YLR384C, strain iki3, hits give low values 0.983 | S. cerevisiae deletion strains, locus YLR418C, strain cdc73, hits give low values 0.937 | S. cerevisiae deletion strains, locus YML016C, strain PPZ1, hits give low values 0.993 | S. cerevisiae deletion strains, locus YML032C, strain rad52, hits give low values 0.94 | S. cerevisiae deletion strains, locus YML120C, strain ndi1, hits give low values 1.01 | S. cerevisiae deletion strains, locus YML124C, strain tub3, hits give low values 0.996 | S. cerevisiae deletion strains, locus YMR058W, strain fet3, hits give low values 0.993 | S. cerevisiae deletion strains, locus YMR078C, strain ctf18, hits give low values 0.988 | S. cerevisiae deletion strains, locus YMR125W, strain sto1, hits give low values 0.947 | S. cerevisiae deletion strains, locus YMR129W, hits give low values 0.997 | S. cerevisiae deletion strains, locus YMR205C, strain PFK2, hits give low values 0.935 | S. cerevisiae deletion strains, locus YMR223W, strain ubp8, hits give low values 0.972 | S. cerevisiae deletion strains, locus YMR231W, strain pep5, hits give low values 0.994 | S. cerevisiae deletion strains, locus YMR263W, strain SAP30, hits give low values 0.987 | S. cerevisiae deletion strains, locus YMR307W, strain GAS1, hits give low values 0.874 | S. cerevisiae deletion strains, locus YNL067W, strain RPL9B, hits give low values 0.978 | S. cerevisiae deletion strains, locus YNL071W, strain lat1, hits give low values 0.987 | S. cerevisiae deletion strains, locus YNL128W, strain TEP1, hits give low values 0.981 | S. cerevisiae deletion strains, locus YNL153C, strain GIM3, hits give low values 0.982 | S. cerevisiae deletion strains, locus YNL183C, strain NPR1, hits give low values 0.973 | S. cerevisiae deletion strains, locus YNL209W, strain ssb2, hits give low values 1 | S. cerevisiae deletion strains, locus YNL233W, strain BNI4, hits give low values 1 | S. cerevisiae deletion strains, locus YNL248C, strain rpa49, hits give low values 0.991 | S. cerevisiae deletion strains, locus YNL250W, strain rad50, hits give low values 0.965 | S. cerevisiae deletion strains, locus YNL271C, strain bni1, hits give low values 0.988 | S. cerevisiae deletion strains, locus YNL298W, strain CLA4, hits give low values 0.977 | S. cerevisiae deletion strains, locus YNL307C, strain MCK1, hits give low values 0.988 | S. cerevisiae deletion strains, locus YNL322C, strain KRE1 (second series), hits give low values 0.992 | S. cerevisiae deletion strains, locus YNL322C, strain KRE1, hits give low values 0.994 | S. cerevisiae deletion strains, locus YNR049C, strain mso1, hits give low values 0.997 | S. cerevisiae deletion strains, locus YNR052C, strain pop2, hits give low values 0.978 | S. cerevisiae deletion strains, locus YOL006C, strain TOP1, hits give low values 0.991 | S. cerevisiae deletion strains, locus YOL012C, strain htz1 0.864 | S. cerevisiae deletion strains, locus YOL147C, strain pex11, hits give low values 0.991 | S. cerevisiae deletion strains, locus YOR001W, strain rrp6, hits give low values 1.02 | S. cerevisiae deletion strains, locus YOR061W, strain CKA2, hits give low values 0.96 | S. cerevisiae deletion strains, locus YOR069W, strain VPS5, hits give low values 1 | S. cerevisiae deletion strains, locus YOR070C, strain gyp1, hits give low values 0.993 | S. cerevisiae deletion strains, locus YOR080W, strain dia2, hits give low values 0.978 | S. cerevisiae deletion strains, locus YOR083W, strain WHI5, hits give low values 1 | S. cerevisiae deletion strains, locus YOR106W, strain vam3, hits give low values 1 | S. cerevisiae deletion strains, locus YOR136W, strain idh2, hits give low values 0.991 | S. cerevisiae deletion strains, locus YOR144C, strain elg1, hits give low values 0.991 | S. cerevisiae deletion strains, locus YOR184W, strain ser1, hits give low values 0.963 | S. cerevisiae deletion strains, locus YOR231W, strain MKK1, hits give low values 1.01 | S. cerevisiae deletion strains, locus YOR265W, strain rbl2, hits give low values 0.991 | S. cerevisiae deletion strains, locus YOR270C, strain vph1, hits give low values 1 | S. cerevisiae deletion strains, locus YOR290C, strain snf2, hits give low values 0.96 | S. cerevisiae deletion strains, locus YOR316C, strain cot1, hits give low values 0.989 | S. cerevisiae deletion strains, locus YPL051W, strain arl3, hits give low values 1 | S. cerevisiae deletion strains, locus YPL055C, strain LGE1, hits give low values 0.952 | S. cerevisiae deletion strains, locus YPL078C, strain atp4, hits give low values 1.01 | S. cerevisiae deletion strains, locus YPL106C, strain sse1, hits give low values 0.977 | S. cerevisiae deletion strains, locus YPL240C, strain hsp82, hits give low values 0.993 | S. cerevisiae deletion strains, locus YPL241C, strain CIN2, hits give low values 0.994 | S. cerevisiae deletion strains, locus YPL256C, strain CLN2, hits give low values 1.01 | S. cerevisiae deletion strains, locus YPR119W, strain clb2, hits give low values 1.01 | S. cerevisiae deletion strains, locus YPR141C, strain kar3, hits give low values 0.98 | S. cerevisiae deletion strains, locus YPR163C, strain tif3, hits give low values 0.986 | S. cerevisiae deletion strains, locus YPR167C, strain met16, hits give low values 0.987 | S. cerevisiae deletion strains, strain wtn01, hits give low values 1.02 | S. cerevisiae strains, strain wild type, hits give low values 0.981
